In assay [1] the target is Paired box protein Pax-6 (Homo sapiens) (UniProt P26367). In words: ATG_Pax6_CIS: Attagene CIS-FACTORIAL HepG2 Assay for human Paired Box 6 (PAX6) (AID 2282956). The note with it: HepG2 CIS-FACTORIAL PAX6 reporter transcription, RNA readout; actives raise or lower the signal. The procedure, abridged: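 HepG2 cells transiently transfected with multiplexed cis-promoter reporter units (endogenous TF activity) were dosed for 24 h. Reporter mRNA was quantified by RT-PCR, 6-FAM labeling, HpaI digestion and capillary electrophoresis; bidirectional fitting versus DMSO baseline.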

Assay [2] in a line: ATG_PPRE_CIS: Attagene CIS-FACTORIAL HepG2 Assay for human Peroxisome Proliferator-activated Response Element (PPRE) (AID 2282958). The following applies: HepG2 PPRE cis-element reporter, Attagene transcription factor profiling; actives raise or lower the signal. Summed up: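 Read-out: fluorescent reporter mRNA fragments resolved by capillary electrophoresis after RT-PCR. HepG2 cells carried transiently transfected PPRE-driven cis reporter constructs and were dosed for 24 h; gain or loss of signal fitted relative to DMSO.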

Assay [3] is described as follows: ATG_RORE_CIS: Attagene CIS-FACTORIAL HepG2 Assay for human RAR-related Orphan Receptor Element (RORE) (AID 2282959). The following applies: HepG2 Attagene cis-factorial RORE reporter, mRNA; actives raise or lower the signal. Summed up:
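Readout: fluorescent reporter mRNA by RT-PCR plus capillary electrophoresis, 24 h after dosing transfected HepG2 cells. Endogenous transcription factor activity on a cis promoter element is measured. Gain or loss of signal fitted against DMSO.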

Assay [4] can be described thus: ATG_Sox_CIS: Attagene CIS-FACTORIAL HepG2 Assay for human SRY-box transcription factor (SOX) (AID 2282960). The note with it: HepG2 Attagene cis-factorial SOX reporter, mRNA; actives raise or lower the signal. Summed up:
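Read-out: fluorescent RT-PCR products of SOX1-linked reporter transcripts resolved by capillary electrophoresis, fitted bidirectionally against DMSO. Transiently transfected HepG2 cells, 24 h after chemical exposure, endogenous transcription factor activity.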

Assay [5] deals with Transcription factor Sp1 (Homo sapiens) (UniProt P08047). In words: ATG_Sp1_CIS: Attagene CIS-FACTORIAL HepG2 Assay for human Specificity Protein 1 (Sp1) (AID 2282961). The following applies: HepG2 Sp1 cis-reporter transcription, actives raise or lower the signal. The procedure, abridged: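 Read-out: fluorescence of 6-FAM-labeled, HpaI-digested RT-PCR products separated by capillary electrophoresis. HepG2 cells carried transfected cis-element reporter units and were exposed to chemicals for 24 h; gain or loss of signal fitted relative to DMSO.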

The nature of assay [6]: ATG_SREBP_CIS: Attagene CIS-FACTORIAL HepG2 Assay for human Sterol Regulatory Element Binding (SREBP) (AID 2282962). The following applies: HepG2 Attagene cis-factorial SREBP reporter, mRNA; actives raise or lower the signal. Summed up:
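HepG2 cells transiently transfected with multiplexed cis-element reporter units report endogenous transcription factor activity. After 24 h of chemical exposure, reporter mRNA was quantified by RT-PCR, 6-FAM labelling, HpaI digestion and capillary electrophoresis; bidirectional fits used DMSO as baseline.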

A short description of assay [7]: ATG_TA_CIS: Attagene CIS-FACTORIAL HepG2 Assay for human TA Basal Promoter (AID 2282964). The following applies: HepG2 Attagene CIS-factorial TA basal promoter reporter; actives raise or lower the signal. The procedure, abridged:
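Read-out: fluorescent reporter-transcript fragments resolved by capillary electrophoresis after RT-PCR and HpaI digestion. Source: HepG2 cells carrying transiently transfected multi-reporter cis constructs, treated 24 h. Endpoint fitted bidirectionally relative to DMSO.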

Assay [8] is described as follows: ATG_TCF_b_cat_CIS: Attagene CIS-FACTORIAL HepG2 Assay for human T-Cell-Factor with beta-catenin (TCF/b-cat) (AID 2282965). The note with it: HepG2 TCF/beta-catenin cis-reporter transcription, actives raise or lower the signal. The procedure, abridged: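 HepG2, transient MRTU transfection, cis-element-driven reporters (endogenous TFs). 24 h compound exposure. Readout: reporter mRNA by RT-PCR + 6-FAM primer extension, HpaI digest, capillary electrophoresis. Gain/loss fit vs DMSO baseline.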

Assay [9] in a line: ATG_TAL_CIS: Attagene CIS-FACTORIAL HepG2 Assay for human TAL Basal Promoter (AID 2282966).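 Further: background control endpoint measuring basal TAL promoter reporter mRNA not a specific factor.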 The following applies: HepG2 Attagene cis-factorial TAL promoter reporter; actives raise or lower the signal. Summed up: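 Fluorescence of labelled reporter cDNA fragments, resolved by capillary electrophoresis, gave the readout. Human HepG2 liver cells carried transiently transfected cis-element reporter units and were treated for 24 hours; activity was fitted bidirectionally against DMSO.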

A short description of assay [10]: ATG_TGFb_CIS: Attagene CIS-FACTORIAL HepG2 Assay for human Transforming Growth Factor (TGF) (AID 2282967). The note with it: HepG2 Attagene CIS TGFb reporter, mRNA transcription; actives raise or lower the signal. The procedure, abridged:
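Transient MRTU transfection of HepG2 (FuGene 6). Dose 24 h. TriZol RNA, oligo(dT) RT, PCR, 6-FAM primer extension, HpaI cut, CE. Bidirectional fit, DMSO = baseline.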

Assay [11] in a line: ATG_VDRE_CIS: Attagene CIS-FACTORIAL HepG2 Assay for human Vitamin D Receptor Element (VDRE) (AID 2282968). The following applies: HepG2 VDRE cis-reporter transcription, actives raise or lower the signal. Summed up:
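Cell-based multiplexed reporter format in human liver HepG2 cells, 24 h post-dose. Fluorescence from capillary electrophoresis of reporter cDNA gives the signal, with DMSO as negative control and baseline.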

For assay [12], the target named is Nuclear receptor subfamily 1 group I member 3 (Homo sapiens) (UniProt Q14994). In words: ATG_CAR_TRANS: Attagene TRANS-FACTORIAL HepG2 Assay for human Constitutive Androstane Receptor (CAR) (AID 2282969; active means hit-call score of the fitted dose curve at least 0.9, where 1 is the maximum;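 further: activators raise reporter mRNA above DMSO so AC50 marks induction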). The following applies: HepG2 Attagene TRANS-FACTORIAL CAR reporter. The procedure, abridged:
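HepG2 cells transiently transfected with GAL4-UAS reporter units; TRANS format reads activity of exogenous chimeric NR-Gal4 protein. After 24 h dosing, reporter mRNA quantified by RT-PCR, 6-FAM labelling and capillary electrophoresis; gain of signal fitted against DMSO.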

Assay [13] concerns the target Estrogen receptor (Homo sapiens) (UniProt P03372). The experiment in a line: ATG_ERa_TRANS: Attagene TRANS-FACTORIAL HepG2 Assay for human Estrogen Receptor alpha (ERa) (AID 2282970; active means hit-call score of the fitted dose curve at least 0.9, where 1 is the maximum). The note with it: HepG2 Attagene TRANS ERa GAL4 reporter, mRNA. Summed up:
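Human liver HepG2, transient transfection of multiple GAL4-UAS reporter units; TRANS format (exogenous NR-Gal4 chimera). 24 h dosing. Readout: reporter mRNA, RT-PCR, 6-FAM primer extension, HpaI digest, capillary electrophoresis. Positive direction vs DMSO.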

Assay [14] concerns the target X-box-binding protein 1 (Homo sapiens) (UniProt P17861). The experiment in a line: ATG_Xbp1_CIS: Attagene CIS-FACTORIAL HepG2 Assay for human X-box Binding Protein 1 (XBP1) (AID 2282972). The note with it: HepG2 XBP1 cis-element reporter, Attagene multiplex; actives raise or lower the signal. The procedure, abridged: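 HepG2 cells transiently transfected with cis-regulated multiple reporter transcription units; endogenous transcription factor activity measured 24 hours after chemical dosing. Reporter mRNA quantified by RT-PCR, 6-FAM primer extension, HpaI digestion and capillary electrophoresis; bidirectional fitting versus DMSO.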

Assay [15] can be described thus: ATG_M_19_TRANS: Attagene TRANS-FACTORIAL HepG2 Assay for M19 Transcription Factor (Internal Marker) (AID 2282974; active means hit-call score of the fitted dose curve at least 0.9, where 1 is the maximum). The following applies: HepG2 Attagene TRANS-FACTORIAL M19 internal marker reporter. Summed up:
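24 h chemical exposure of transiently transfected HepG2 (MRTU library). RNA → oligo(dT) RT → PCR → 6-FAM labelling → HpaI cut → CE fluorescence. Positive-direction fit vs DMSO baseline; background internal-marker readout.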

The target of assay [16] is Signal transducer and activator of transcription 3 (Homo sapiens) (UniProt P40763). In words: ATG_STAT3_CIS: Attagene CIS-FACTORIAL HepG2 Assay for human Signal Transducer and Activator of Transcription 3 (STAT3) (AID 2282963). The note with it: HepG2, Attagene cis-factorial STAT3 reporter transcription; actives raise or lower the signal. Summed up:
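Values derive from bidirectional fits relative to DMSO of reporter mRNA levels, measured by RT-PCR with capillary electrophoresis, in HepG2 cells carrying transiently transfected cis-regulated reporter units and exposed 24 h.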

The nature of assay [17]: ATG_GAL4_TRANS: Attagene TRANS-FACTORIAL HepG2 Assay for GAL4 (Internal Marker) (AID 2282976; active means hit-call score of the fitted dose curve at least 0.9, where 1 is the maximum). The note with it: HepG2 Attagene TRANS GAL4 internal marker reporter. The procedure, abridged: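 First, HepG2 cells were transfected with reporter units under GAL4-UAS control. Next, they were treated with chemical for 24 h. Finally, RNA was reverse-transcribed, PCR-amplified, FAM-labelled and resolved by capillary electrophoresis, with induction scored against DMSO.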

Drawing on PubChem BioAssay (EPA / NIEHS), this text covers outcome and AC50 for 5 compounds.

Records with an inconclusive call do not appear. The source made the active and inactive calls. How the source made its calls, unless noted: active means hit-call score of the fitted dose curve at least 0.9, where 1 is the maximum; inactive means score below 0.9.

Sequence of Signal transducer and activator of transcription 3 (Homo sapiens) (P40763 whole entry, looked up): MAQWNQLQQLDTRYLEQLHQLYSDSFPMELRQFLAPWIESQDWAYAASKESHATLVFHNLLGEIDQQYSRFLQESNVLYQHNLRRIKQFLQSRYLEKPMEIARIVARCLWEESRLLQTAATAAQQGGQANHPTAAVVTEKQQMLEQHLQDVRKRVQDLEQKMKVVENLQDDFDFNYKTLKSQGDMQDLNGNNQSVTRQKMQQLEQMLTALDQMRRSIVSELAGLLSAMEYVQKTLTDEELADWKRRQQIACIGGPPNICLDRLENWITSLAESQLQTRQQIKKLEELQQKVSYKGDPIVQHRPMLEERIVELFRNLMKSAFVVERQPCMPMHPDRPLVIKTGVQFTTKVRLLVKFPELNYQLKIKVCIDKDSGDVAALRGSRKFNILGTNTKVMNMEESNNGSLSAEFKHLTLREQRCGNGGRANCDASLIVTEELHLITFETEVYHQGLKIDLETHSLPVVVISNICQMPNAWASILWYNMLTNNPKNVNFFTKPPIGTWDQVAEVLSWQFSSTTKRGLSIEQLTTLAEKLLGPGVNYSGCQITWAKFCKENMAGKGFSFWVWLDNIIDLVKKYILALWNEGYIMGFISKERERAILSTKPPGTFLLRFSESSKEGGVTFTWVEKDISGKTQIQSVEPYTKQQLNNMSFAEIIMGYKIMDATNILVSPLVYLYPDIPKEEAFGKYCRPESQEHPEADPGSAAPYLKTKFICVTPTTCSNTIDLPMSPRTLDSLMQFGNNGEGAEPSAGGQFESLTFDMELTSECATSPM
Sequence of Paired box protein Pax-6 (Homo sapiens) (P26367 whole entry, looked up): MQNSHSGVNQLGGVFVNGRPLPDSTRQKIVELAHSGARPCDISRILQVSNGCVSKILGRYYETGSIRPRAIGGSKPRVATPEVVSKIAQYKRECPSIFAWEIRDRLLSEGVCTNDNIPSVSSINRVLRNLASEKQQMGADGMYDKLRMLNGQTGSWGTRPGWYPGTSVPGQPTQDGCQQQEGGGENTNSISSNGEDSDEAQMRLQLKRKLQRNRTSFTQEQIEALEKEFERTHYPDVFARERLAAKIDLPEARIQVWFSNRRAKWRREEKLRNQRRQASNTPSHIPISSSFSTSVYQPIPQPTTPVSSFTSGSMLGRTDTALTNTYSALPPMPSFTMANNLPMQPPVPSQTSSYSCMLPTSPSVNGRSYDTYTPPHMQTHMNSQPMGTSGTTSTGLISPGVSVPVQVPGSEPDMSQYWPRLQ
Sequence of X-box-binding protein 1 (Homo sapiens) (P17861 whole entry, looked up): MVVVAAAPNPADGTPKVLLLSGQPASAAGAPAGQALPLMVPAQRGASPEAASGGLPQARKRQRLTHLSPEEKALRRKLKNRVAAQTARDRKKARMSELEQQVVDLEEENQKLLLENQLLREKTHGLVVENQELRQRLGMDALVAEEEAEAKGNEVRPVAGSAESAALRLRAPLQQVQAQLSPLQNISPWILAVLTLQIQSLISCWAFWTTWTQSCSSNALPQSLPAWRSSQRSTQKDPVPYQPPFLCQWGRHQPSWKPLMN
Sequence of Estrogen receptor (Homo sapiens) (P03372 whole entry, looked up, the tested form may be a part): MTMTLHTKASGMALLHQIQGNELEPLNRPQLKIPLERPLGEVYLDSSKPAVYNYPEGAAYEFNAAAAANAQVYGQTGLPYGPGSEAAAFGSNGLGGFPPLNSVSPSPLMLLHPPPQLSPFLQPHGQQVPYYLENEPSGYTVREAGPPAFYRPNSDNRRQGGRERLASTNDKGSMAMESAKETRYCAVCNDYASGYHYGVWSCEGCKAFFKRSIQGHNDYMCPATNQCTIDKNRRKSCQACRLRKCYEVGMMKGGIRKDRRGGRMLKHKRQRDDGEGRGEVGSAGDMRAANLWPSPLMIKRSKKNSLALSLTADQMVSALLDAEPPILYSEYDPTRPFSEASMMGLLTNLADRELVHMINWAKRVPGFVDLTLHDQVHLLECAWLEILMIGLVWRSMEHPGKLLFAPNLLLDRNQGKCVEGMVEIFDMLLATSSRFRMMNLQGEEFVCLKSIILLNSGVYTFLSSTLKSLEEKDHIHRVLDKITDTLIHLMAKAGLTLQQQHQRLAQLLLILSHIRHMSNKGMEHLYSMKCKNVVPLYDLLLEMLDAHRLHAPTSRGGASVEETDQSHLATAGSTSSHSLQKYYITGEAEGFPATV
Sequence of Transcription factor Sp1 (Homo sapiens) (P08047 whole entry, looked up): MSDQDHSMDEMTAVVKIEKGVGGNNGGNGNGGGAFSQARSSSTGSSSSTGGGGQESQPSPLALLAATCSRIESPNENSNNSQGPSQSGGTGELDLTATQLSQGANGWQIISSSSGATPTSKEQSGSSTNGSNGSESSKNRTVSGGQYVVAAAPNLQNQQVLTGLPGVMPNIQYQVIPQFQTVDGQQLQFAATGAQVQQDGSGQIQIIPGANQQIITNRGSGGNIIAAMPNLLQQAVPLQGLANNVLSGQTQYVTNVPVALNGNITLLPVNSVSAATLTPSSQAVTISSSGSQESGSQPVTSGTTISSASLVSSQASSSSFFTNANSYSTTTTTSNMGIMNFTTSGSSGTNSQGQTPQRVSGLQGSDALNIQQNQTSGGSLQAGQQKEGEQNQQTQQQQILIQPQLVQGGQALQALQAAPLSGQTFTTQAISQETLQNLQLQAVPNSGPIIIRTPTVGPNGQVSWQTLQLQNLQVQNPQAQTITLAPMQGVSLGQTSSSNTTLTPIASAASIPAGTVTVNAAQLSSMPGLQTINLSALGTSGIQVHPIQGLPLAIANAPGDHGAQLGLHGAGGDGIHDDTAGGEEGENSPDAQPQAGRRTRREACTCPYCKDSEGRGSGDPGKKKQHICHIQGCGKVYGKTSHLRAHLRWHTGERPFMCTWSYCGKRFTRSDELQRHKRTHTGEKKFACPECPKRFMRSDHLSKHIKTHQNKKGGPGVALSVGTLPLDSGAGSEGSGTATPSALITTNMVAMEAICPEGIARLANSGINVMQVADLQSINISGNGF
Sequence of Nuclear receptor subfamily 1 group I member 3 (Homo sapiens) (Q14994 whole entry, looked up, the tested form may be a part): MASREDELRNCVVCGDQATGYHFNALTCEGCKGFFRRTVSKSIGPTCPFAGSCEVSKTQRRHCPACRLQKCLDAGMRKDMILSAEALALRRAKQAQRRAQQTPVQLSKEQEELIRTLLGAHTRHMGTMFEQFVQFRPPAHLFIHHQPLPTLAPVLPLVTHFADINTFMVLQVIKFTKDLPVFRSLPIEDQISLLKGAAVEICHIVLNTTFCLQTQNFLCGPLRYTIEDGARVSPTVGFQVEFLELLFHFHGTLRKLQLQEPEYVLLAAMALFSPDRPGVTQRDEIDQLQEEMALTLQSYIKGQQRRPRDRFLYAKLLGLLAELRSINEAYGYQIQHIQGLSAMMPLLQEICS

On to `CCOC(=O)c1ccc(N(C)C)cc1`, for which the compound was called inactive in assay [1], in [2], in assay [3], in assay [4], in [5] and in assay [6]. Further, the result in assay [7], in assay [8], in [9], in assay [10], in [12] and in [13] was inactive. Further, the call in [14] and in assay [15] was inactive. Besides, the AC50 in assay [11] was 65.8 µM (active).

Turning to `Cc1cnc(NC(=O)C2=C(O)c3ccccc3S(=O)(=O)N2C)s1`, the call in [1], in [2], in assay [3], in assay [4], in assay [6] and in assay [16] was inactive. Moreover, the result in assay [8], in assay [9], in assay [10], in [13] and in [15] was inactive.

For the compound `Cc1ccc(C(C)(C)C)cc1`, the outcome in assay [1], in assay [2], in assay [3], in assay [4], in assay [5] and in assay [6] was inactive. In addition, the call in [16], in assay [7], in assay [8], in assay [9], in assay [10] and in assay [11] was inactive. The call in assay [12], in assay [14] and in [15] was inactive.

In the case of `CC(C)c1ccc2c(C(C)C)cc(C(C)C)c(S(=O)(=O)O)c2c1`, the outcome in assay [1], in assay [2], in [3], in assay [4], in assay [5] and in assay [7] was inactive. In addition, the compound was called inactive in assay [9], in [10], in [14] and in [17]. Moreover, the AC50 in assay [6] was 22.4 µM (active); in assay [11] it was 8.94 µM (active); in [13] it was 45.4 µM (active).

With `C[Si](C)(C)O[Si](O)(O)O`, the compound was classed as inactive in assay [1], in assay [2], in assay [3], in [4], in assay [5] and in assay [6]. The compound was called inactive in assay [16], in [7], in assay [8], in assay [9], in assay [10] and in assay [11]. Besides, the outcome in assay [13] and in assay [14] was inactive.

The term AC50 denotes the concentration at which the activity in the assay is half-maximal.
